Test results from PubChem BioAssay (NCI).
This is part of a sample that, as a whole, favours compounds with a hit. Of some 83,000 tested, about 20% had one in any assay.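 Results are percent growth after 48 hours of single-concentration exposure. 100 means growth as in untreated cells, lower positive values show inhibition; negative values down to -100 show cell death.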 A number with no mark means an inactive call. Active and inactive are the calls of the source. The calls were made as follows: active = growth percent below 10; inactive = the rest.

Columns and labels:
Test in all cases: NCI-60 one-dose screen, 48 h (100 = growth as untreated, 0 = no growth, -100 = all killed)
Settings in all cases: 10 µM unless noted
[1] = system: NCI-H23 lung
[2] = system: NCI-H226 lung
[3] = system: NCI-H322M lung
[4] = system: HOP-62 NSCLC
[5] = system: NCI-H460 lung
[6] = system: NCI-H522 lung
[7] = system: A549/ATCC NSCLC
[8] = system: 786-0 renal
[9] = system: COLO 205 colon
[10] = system: DU-145 prostate
[11] = system: K-562 leukemia
[12] = system: MALME-3M melanoma
[13] = system: RXF 393 renal
[14] = system: SF-268 CNS
[15] = system: SF-295 CNS
[16] = system: SF-539 CNS
[17] = system: UACC-257 melanoma
[18] = system: M14 melanoma
[19] = system: MDA-MB-231 breast
[20] = system: HOP-92 NSCLC

Row | SMILES | growth [1] | growth [2] | growth [3] | growth [4] | growth [5] | growth [6] | growth [7] | growth [8] | growth [9] | growth [10] | growth [11] | growth [12] | growth [13] | growth [14] | growth [15] | growth [16] | growth [17] | growth [18] | growth [19] | growth [20]
1 | C=C(c1ccc(N(C)C)cc1)c1ccc(N(C)C)cc1 | 16.2% | 44.3% | 29.7% | 23.1% | 6.37% (active) | -28.6% (active) | 30.8% | 34.6% | -4.63% (active) | 20.3% | 5.61% (active) | 20.6% | -11% (active) | 31.2% | 21% | -44.9% (active) | 52.3% | -47.2% (active) | – | –
2 | CC(=O)N(C)N=Nc1ccc(C)cc1 | 95% | 97.7% | 92.3% | 95.8% | 116% | 92.9% | 113% | 99.9% | 115% | 107% | 105% | 94.5% | 122% | 91.3% | 101% | 101% | 101% | 96.7% | 102% | –
3 | COc1ccc(/C=C\C(=O)/C=C/c2ccc(OC)cc2)cc1 | 84.7% | 81.4% | 99.6% | 95.4% | 107% | 94.7% | 102% | 83.5% | 107% | 96.4% | 9.76% (active) | 95.1% | 100% | 105% | 101% | 62.8% | 106% | 40.2% | – | –
4 | CCCC(OC(C)=O)c1ccc2c(c1)OCO2 (stereo not given) | 97.7% | 99.4% | 97.8% | 98.7% | 106% | 103% | 104% | 100% | 107% | 104% | 99% | 91.9% | 104% | 102% | 105% | 105% | 94.9% | 102% | 113% | –
5 | CN1CCCN(C(c2ccccc2)c2ccc(Br)cc2)CC1 (stereo not given) | 87.1% | 78.2% | 39.7% | 76.8% | 82.5% | 90.8% | 87.7% | 79.1% | 81.5% | 94.8% | 20.3% | 63.1% | – | 61.6% | 57.8% | 75.2% | 91% | -8.62% (active) | 49% | –
6 | O=C(O)c1ccc(OCc2ccccc2)cc1 | 95.5% | 90.2% | 93.5% | 93% | 108% | 92.4% | 94.5% | 99.4% | 104% | 109% | 108% | 102% | 112% | 106% | 96.2% | 97.5% | 89.9% | 103% | 92.7% | –
7 | C[C@H](CCC[C@H](C)OS(=O)(=O)c1ccccc1)OS(=O)(=O)c1ccccc1 | 107% | 90.4% | 96.7% | 99.9% | 114% | 86.8% | 117% | 107% | 115% | 119% | 110% | 96.9% | 142% | 105% | 102% | 91.7% | 107% | 106% | 103% | –
8 | CC(C)N(CCCC#N)C(C)C | 104% | 114% | 104% | 98.6% | 105% | 108% | 93.9% | 100% | 110% | 107% | 104% | 109% | 103% | 103% | 100% | 97.9% | 89.2% | 107% | 102% | –
9 | CC(=O)NC(CCc1ccc(Cl)c(Cl)c1)c1cccc(O)c(=O)c1 (stereo not given) | 21.8% | -13.8% (active) | 5% (active) | 10.3% | 3.68% (active) | 15.7% | 8.58% (active) | 10.2% | 16.7% | 16.6% | 11.2% | -17.9% (active) | 18.6% | 8.61% (active) | -22.2% (active) | 2.57% (active) | -11% (active) | -44.2% (active) | 28.3% | –
10 | CC1(C)C2CCC1(C)C1(C2)OCCS1 (stereo not given) | 95.6% | 92.7% | 99.6% | 101% | 106% | 102% | 99% | 97.4% | 118% | 103% | 96.5% | 94.6% | 96% | 93.8% | 92.2% | 94.1% | 102% | 113% | 100% | –
11 | O=C(c1cccc(C(=O)c2ccc3c4c(cccc24)C(=O)N(c2ccccc2)C3=O)c1)c1ccc2c3c(cccc13)C(=O)N(c1ccccc1)C2=O | 82.6% | 78.6% | 113% | 101% | 104% | 85% | 103% | 106% | 102% | – | 89.8% | 101% | 102% | 97.2% | 103% | 98.7% | 92% | 99.2% | 91.1% | –
12 | COC(=O)c1ccccc1C(=O)c1c(C)cc(C)cc1C | 94.7% | 89.5% | 101% | 95.1% | 105% | 87.5% | 84.4% | 104% | 104% | 104% | 96.7% | 99.1% | 111% | 102% | 102% | – | 99.6% | 108% | 97.4% | –
13 | CC1(C)OC2C(CO)OC(n3ccc(=O)[nH]c3=O)C2O1 (stereo not given) | 102% | 98.4% | 92.5% | 88.9% | 100% | 81.5% | 73.2% | 105% | 100% | 112% | 110% | 85.2% | 113% | 102% | 104% | – | 75.7% | 105% | 92.9% | –
14 | CCOC(=O)N[C@H]1CCc2cc(OC)c(OC)c(OC)c2-c2ccc(SC)c(=O)cc21 | 27.4% | -7.68% (active) | 30.7% | 30.1% | 2.01% (active) | -8.99% (active) | 17.3% | 15.6% | -4.99% (active) | 0.871% (active) | 9.44% (active) | 51.4% | 10.7% | 23% | 3.33% (active) | -21.9% (active) | 71% | 4.1% (active) | -22% (active) | –
15 | Cc1ccc(NCN2C(=O)c3ccccc3C2=O)c(C)n1 | 112% | 103% | 103% | 110% | 111% | 112% | 107% | 95.8% | 112% | 107% | 108% | – | 114% | 105% | 106% | 116% | 105% | 97.6% | 115% | –
16 | O=S(=O)(O)c1ccc(O)c(C2CCCCC2)c1 | 112% | 98.4% | 103% | 87.4% | 108% | 98.5% | 96.6% | 91.1% | 105% | 112% | 123% | – | 105% | 105% | 100% | 98.2% | 99.3% | 101% | 112% | –
17 | CCCC(=O)c1cccs1 | – | 93.2% | 112% | 99.9% | 105% | 107% | 99.3% | 92.1% | 111% | 109% | 112% | 107% | 102% | 105% | 95.7% | 93.7% | 92.5% | 105% | 104% | 84.7%
